Bioassay records from PubChem.
USP30 block = inhibitors of human USP30 deubiquitinase; purified USP30, Ub-rhodamine cleavage fluorescence; inhibition, % at 25 µM; actives 5.3% (n = 47,000); AID 1645860
USP7 block = inhibitors of human USP7 deubiquitinase | AID 1645854 | inhibition, % at 20 µM | actives 0.3% (n = 47,000) | purified USP7, Ub-rhodamine cleavage fluorescence | Q93009
USP17 inh = blocks human USP17 ubiquitin-rhodamine cleavage; A8MUK1; purified USP17, Ub-rhodamine cleavage fluorescence, 3 h; inhibition, % at 50 µM; AID 1645855; actives 6.5% (n = 47,000)
USP8 inh = blocks human USP8 ubiquitin-rhodamine cleavage; P40818; purified USP8, Ub-rhodamine cleavage fluorescence, 30 min; inhibition, % at 20 µM; actives 4.2% (n = 47,000)
USP10 inh = human USP10 deubiquitinase inhibition | purified USP10, Ub-rhodamine fluorescence, 60 min | actives 1.1% (n = 47,000) | inhibition, % at 20 µM | Q14694
USP28 inh = inhibitors of human USP28 deubiquitinase; Q96RU2; actives 3% (n = 47,000); purified USP28, Ub-rhodamine cleavage fluorescence, 30 min; inhibition, % at 25 µM; AID 1645857
Starred values were filed as active, the others as inactive; nt = not tested or not shown. An excerpt weighted towards active compounds, which were near 13% of everything screened. No stated cut-off is given here; in the data, active means inhibition above about 30%; inactive means the rest.

SMILES	USP30 block	USP7 block	USP17 inh	USP8 inh	USP10 inh	USP28 inh
O=C1COc2ccc(C(=O)COC(=O)CCc3nc4ccccc4s3)cc2N1	30*	3	48*	3	14	32*
O=c1c(NCCN2CCCC2)nc2ccncc2n1Cc1ccccc1	nt	-32	66*	-7	-5	nt
CCc1ccccc1NC(=O)c1cn(CC)c2nc(C)ccc2c1=O	-25	3	-5	-4	0	-8
O=C(COc1ccc2c(c1)OCO2)Nc1ccc2c(c1)OCCO2	-22	0	-21	-2	-1	36*
CCn1cc(S(=O)(=O)NCc2ccccc2)c2cccnc21	-26	-7	41*	35*	7	22
C=C(CCC=C(C)C)[C@H]1CC[C@]2(C)[C@@H]1CC[C@@H]1[C@@]3(C)CCC(=O)C(C)(C)[C@@H]3CC[C@]12C	31*	14	40*	10	15	16
CCC(C(=O)NCc1ccc2c(c1)cc(C)n2C)c1ccccc1 (centres undefined)	-216	-15	-34	-35	-6	-48
O=S1(=O)CCC(S(=O)(=O)Nc2ccc(OCc3ccc(Cl)cc3)cc2)C1 (centres undefined)	19	-3	35*	57*	0	9
COc1cc2ccccc2cc1C(=O)NCc1ccccc1	27	7	17	7	8	26
COc1ccc(C2CC(=O)C3=C(C2)Nc2ccccc2N(C(=O)c2ccccc2)C3c2cc(OC)c(OC)c(OC)c2)cc1OC (centres undefined)	-35	5	-29	-216	-1	-15
CCCN1C(=O)c2cc(S(=O)(=O)NCC(C)C)ccc2Oc2cccnc21	8	0	5	1	2	6
Cc1ccc2c(c1)[C@]1(C(=O)N2)[C@@H](C(=O)c2ccccc2)[C@]2(C(=O)Nc3ccccc32)[C@@H]2CCCN21	-3	4	52*	0	2	0
COc1ccc(Cc2nc(-c3ccc(=O)[nH]c3)no2)cc1OC	-1	3	-38	-35	-2	33*
O=C(CCc1c[nH]c2ccccc12)N1CCN(S(=O)(=O)c2ccc(Cl)cc2)CC1	-4	1	-3	0	-3	4
CC(=O)N1CCCC(Cc2nccnc2-c2ccn[nH]2)C1 (centres undefined)	1	2	-12	-72	-1	1
CC(=O)c1ccc(N2CCN(S(=O)(=O)c3cc4c(cc3C)NC(=O)CO4)CC2)cc1	-21	9	15	29	8	32*
c1ccc(CN=C(Nc2ccccc2)Nc2ccccc2)cc1	13	0	-8	1	2	-8
Cc1cc(C)c(NC(=O)c2ccc3c(c2)-c2ccccc2S(=O)(=O)N3C)c(C)c1	14	8	18	18	6	8
O=C(Cn1cc(C(=O)c2ccccc2)c(=O)c2cc(F)ccc21)Nc1ccc2c(c1)OCO2	-22	10	-6	59*	26	-13
COc1cccc(OCCCn2c(C(C)NC(=O)c3ccco3)nc3ccccc32)c1 (centres undefined)	-8	-2	51*	2	0	-6
Cc1ccc(C)c(N(C)C(=O)c2nn(C)c3c2CSc2ccccc2-3)c1	39*	7	nt	13	6	27
Cc1cccc(CNC(=O)c2cc(OCc3ccccc3)nc3ccccc23)c1	11	2	-17	-37	5	-4
COc1ccccc1C1NC2=NCN(C(C)C)CN2c2nc3ccccc3n21 (centres undefined)	19	-2	8	14	1	3
Nc1ncnc2sc3c(c12)CCN(Cc1ccccc1)C3	-234	-60	6	-13	-6	-41
Cc1ccc(C(=O)c2cn(CC(=O)Nc3ccc(C(C)C)cc3)c3ccc(C)cc3c2=O)cc1	nt	-1	10	-1	-2	nt
SMILES	USP30 block	USP7 block	USP17 inh	USP8 inh	USP10 inh	USP28 inh
O=C(Nc1cc(-c2cccnc2)no1)c1ccc(F)c(F)c1	-102	5	65*	27	3	38*
CC(C)Oc1ccc(C(CC(=O)N2CCCCC2)c2ccc(F)cc2)cc1 (centres undefined)	5	-1	16	-1	2	0
O=C1N[C@@H]2CN(C(=O)Nc3ccccn3)CC[C@H]2CO1	11	5	7	-4	3	7
CCCn1nnnc1CN1CCc2cc(OC)c(OC)cc2C1c1ccccc1 (centres undefined)	33*	3	10	13	6	8
Cc1cc(N2CCN(c3ncccn3)CC2)nc2ccc(NC(=O)c3cccnc3)cc12	16	-2	35*	0	-6	21
O[C@H]1[C@H](NCc2ccccc2)[C@@H](c2ccccc2)C[C@H]1O	-23	-9	-27	-2	-2	-4
CCOC(=O)c1cc(C#N)c(N2CCCNCC2)nc1C(F)(F)F	3	4	5	15	3	6
COc1ccc(-c2nnc(SCC(=O)Nc3ccc(C)cc3)n2C2CCCCC2)cc1OC	48*	-15	34*	9	-1	15
COc1cccc(C2CC(=O)Nc3n[nH]c(-c4ccccc4)c32)c1 (centres undefined)	63*	5	68*	27	11	23
O=C(Nc1ccccc1F)C1=NOC2(CCNCC2)C1	34*	5	34*	-3	-4	39*
Cc1nn(-c2ccccc2)c2c1nc(CCC(=O)NCc1ccccc1F)c(=O)n2C	43*	6	13	-10	0	14
Cc1noc(-c2cc(=O)n(CC(=O)NCc3ccccc3Cl)c3ccccc23)n1	-18	0	-3	4	-2	-14
Cc1ccc(CNC(=O)CCCn2c(=O)c3sccc3n(CC(=O)Nc3cc(Cl)ccc3C)c2=O)cc1	21	19	74*	29	28	55*
O=C(NC1CCN(c2nc(-c3cccnc3)nc3ccccc23)CC1)c1cccnc1	3	3	9	6	1	52*
COC(=O)Nc1cccn(Cc2c(Cl)cccc2Cl)c1=O	52*	-13	88*	93*	50*	88*
Cc1ccc(NC(=O)c2nnn(-c3ccc(C)c(C)c3)c2C)cc1C	-5	-1	17	0	1	-12
O=S(=O)(c1ccccc1)c1nnn2c1nc(Nc1ccc(F)cc1)c1ccccc12	17	8	5	52*	10	0
